PubChem BioAssay (Tox21)
Inconclusive results are not listed. Calls of active or inactive are those of the source. The call rests on the fitted dose curve; in most records, active means well fitted curve in the direction sought with a large enough effect in the repeat runs; inconclusive means weak or mixed curves; inactive means no such curve, though single readings can be large; an effect the other way counts as inactive or inconclusive.

How the values were obtained:
[1] = A CellTox Green Cytotoxicity Assay to monitor cytotoxicity in HEK293 cells - 40 hour (AID 1224871); further: nearly all actives have a fitted effect of over 45% in size; further: potency means the concentration at half of the fitted maximal effect
Procedure, shortened: (§1)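 Seeding of HEK293 cells together with cytotoxicity dye preceded a 5 h incubation at 37 C/5% CO2. Test compounds in DMSO were then added and fluorescence monitored across 40 h.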

[2] = qHTS RealTime-Glo MT Cell Viability Assay in HepG2 cells - 8 hour (AID 1224873); further: nearly all actives have a fitted effect of over 55% in size
Procedure, shortened: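 HepG2 cells mixed with RealTime-Glo MT reagents (NanoLuc plus cell-permeant prosubstrate) were seeded at 600 cells/well, incubated 5 h at 37 C/5% CO2, then pinned with compounds in DMSO; nonlytic luminescence tracked viability during 40 h treatment.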

[3] = qHTS RealTime-Glo MT Cell Viability Assay in HEK293 cells - 40 hour (AID 1224874); conditions: RealTime-Glo luminescence; max response: stronger effect = lower value; further: nearly all actives have a fitted effect of over 50% in size; further: potency means the concentration at half of the fitted maximal effect
Procedure, shortened: (§2)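 Tox21 screen in HEK293 using RealTime-Glo MT chemistry, with cells and reagent co-dispensed. Luminescence proportional to viable cell number was captured at intervals during 40 h compound exposure at 37 C.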

[4] = A CellTox Green Cytotoxicity Assay to monitor cytotoxicity in HEK293 cells - 24 hour (AID 1224875); further: series mostly up to about 77 µM; nearly all actives have a fitted effect of over 45% in size
Procedure, shortened: as §1

[5] = A CellTox Green Cytotoxicity Assay to monitor cytotoxicity in HepG2 cells - 16 hour (AID 1224876); further: nearly all actives have a fitted effect of over 45% in size; further: potency means the concentration at half of the fitted maximal effect
Procedure, shortened: (§3)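 Nonlytic assay: viable cells exclude the dye, so fluorescence scales with cell death. HepG2 at 600 cells/well, compounds added after 5 h, signal read across 40 h.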

[6] = qHTS RealTime-Glo MT Cell Viability Assay in HepG2 cells - 32 hour (AID 1224877); further: nearly all actives have a fitted effect of over 55% in size
Procedure, shortened: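 qHTS, HepG2, 600 cells/well, RealTime-Glo (NanoLuc + prosubstrate) added with cells; 5 h preincubation; DMSO compound addition; 37 C; luminescence at 0/8/16/24/32/40 h.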

[7] = A CellTox Green Cytotoxicity Assay to monitor cytotoxicity in HepG2 cells - 24 hour (AID 1224878); further: nearly all actives have a fitted effect of over 45% in size; further: potency means the concentration at half of the fitted maximal effect
Procedure, shortened: as §3

[8] = A CellTox Green Cytotoxicity Assay to monitor cytotoxicity in HepG2 cells - 40 hour (AID 1224879); further: nearly all actives have a fitted effect of over 40% in size; further: potency means the concentration at half of the fitted maximal effect
Procedure, shortened: as §3

[9] = qHTS RealTime-Glo MT Cell Viability Assay in HEK293 cells - 0 hour (AID 1224880)
Procedure, shortened: as §2

[10] = qHTS RealTime-Glo MT Cell Viability Assay in HEK293 cells - 16 hour (AID 1224872); further: top concentration of the series differs between compounds; nearly all actives have a fitted effect of over 50% in size
Procedure, shortened: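 Assay medium contained NanoLuc luciferase plus cell-permeant prosubstrate, added with HEK293 cells at 600 cells/well. After 5 h at 37 C/5% CO2 compounds were added; plates stayed at 37 C for 40 h with serial luminescence reads.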
On the % scale 0 is the no-effect control and ±100 the full control effect.

C=CC(=O)OCCOC(=O)C=C
inactive: Potency [2] | Potency [4] | Potency [5] | Potency [6] | Potency [7] | Potency [8]
active: Potency [1] 43.6 µM | Potency [3] 49 µM

c1ccc(C(O[C@@H]2CCCN(CCc3ccc4c(c3)OCO4)C2)c2ccccc2)cc1
inactive: Potency [1] | Potency [2] | Potency [4] | Potency [5] | Potency [6] | Potency [7]

Cc1cccc(C)c1NC(=O)c1ccc(N)cc1
inactive: Potency [1] | Potency [2] | max response [3] -2.12% | Potency [4] | Potency [5] | Potency [6] | Potency [7] | Potency [8] | Potency [9]

CCCCCc1ccc(Cl)cc1
inactive: Potency [1] | Potency [2] | Potency [4] | Potency [5] | Potency [6] | Potency [7] | Potency [8] | Potency [9]
active: Potency [3] 15.5 µM

CCC(C)[O-].CCC(C)[O-].CCOC(=O)/C=C(/C)[O-].[Al+3]
inactive: Potency [1] | Potency [2] | max response [3] 0.788% | Potency [4] | Potency [5] | Potency [6] | Potency [7] | Potency [8] | Potency [9]

CC(C)Cn1cnc2c(N)nc3ccccc3c21
inactive: cytotoxicity increase [1] 1.7% [at 15.8 µM] | viability change, negative = cytotoxic [2] -0.187% [at 15.8 µM] | activity change [4] 3.75% [at 15.8 µM, stronger effect = higher value] | cytotoxicity increase [5] -13.4% [at 15.8 µM] | activity change, negative = cytotoxic [6] -0.3% [at 15.8 µM] | cytotoxicity [7] -13.9% [at 15.8 µM] | cytotoxicity increase [8] -14.5% [at 15.8 µM] | activity change, negative = cytotoxicity [9] -0.941% [at 15.8 µM]

O=c1[nH]c(=O)n([C@H]2C[C@H](O)[C@@H](CO)O2)cc1F
active: Potency [3] 0.601 µM | Potency [5] 6.01 µM | Potency [7] 6.01 µM | Potency [8] 5.35 µM
inactive: Potency [1] | Potency [2] | Potency [4] | Potency [6] | Potency [9]

Cc1ccc(O)c(N)c1
inactive: Potency [1] | Potency [2] | Potency [4] | Potency [5] | Potency [6]

O=c1c(O)c(-c2ccc(O)cc2O)oc2cc(O)cc(O)c12
inactive: Potency [1] | Potency [2] | max response [3] 7.77% | Potency [4] | Potency [6]

O=C1CCc2cc(OCCCCc3nnnn3C3CCCCC3)ccc2N1
inactive: Potency [1] | Potency [2] | Potency [4] | Potency [5] | Potency [6] | Potency [7] | Potency [8]

C1CCC(SSC2CCCCC2)CC1
inactive: Potency [10] | Potency [2] | max response [3] -7.62% | Potency [4] | Potency [5] | Potency [6] | Potency [7] | Potency [8] | Potency [9]
